Assay results from PubChem BioAssay (NCATS).
Inconclusive results are not listed. Active and inactive are the calls of the source. Unless noted, the call rests on the fitted dose curve; in most records, active means well fitted curve in the direction sought with a large enough effect; inconclusive means small, poorly fitted or top-dose-only effect, or another doubt; inactive means no such curve, though single readings can be large; an effect the other way counts as inactive or inconclusive.

Tests used:
[1] = Cytotoxicity counterscreen for NFkB agonists and antagonists (AID 624476);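 further: cells exposed to compound for 48 hours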; further: potency means the concentration at half of the fitted maximal effect
[2] = qHTS Assay for Identification of Small Molecule Antagonists for NFkB Signaling Pathway. (AID 624479; calls by dose curve;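 further: pathway stimulated with TNF alpha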; further: potency means the concentration at half of the fitted maximal effect)
[3] = Cell Proliferation Assay against the TMD8 Cell Line (AID 651645); settings: TMD8 DLBCL cell line proliferation/viability; at 46.1 µM (top of the series);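 further: cells exposed to compound for 48 h before reading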
Summary of the method: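 500 TMD8 cells/well, RPMI + Glutamax, no phenol red, 5% FBS; cpd added immediately; 48 h, 37C, 5% CO2; CellTiter-Glo, luminescence. Controls: DMSO = 100%, bortezomib 9.2 uM final = 0%.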

[4] = Cell Proliferation Assay against the HBL1 Cell Line (AID 651646); settings: HBL1 DLBCL cells; at 46.1 µM (top of the series);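 further: cells exposed to compound for 48 h before reading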
Summary of the method: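 Luminescent ATP read-out (CellTiter-Glo) after 48 h compound exposure of HBL1 cells at 37 °C; percent activity was scaled between DMSO as 100% and 9.2 uM bortezomib (final) as 0%.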

[5] = Cell Proliferation Assay against the TMD8 Cell Line (Caspase readout at 16 hrs) (AID 651712); further: potency means the concentration at half of the fitted maximal effect
Summary of the method: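 Apoptotic response of TMD8 cells was judged from caspase 3/7 activation following a 16 hour compound incubation at 37 °C. Luminescent signal was converted to percent activity, with DMSO set as 0% and 9.2 uM final bortezomib as 100%.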

[6] = Cell Proliferation Assay against the TMD8 Cell Line (Caspase readout at 8 hrs) (AID 651713); further: potency means the concentration at half of the fitted maximal effect
Summary of the method: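 TMD8 cells in RPMI plus 5% FBS were treated with compound for 8 h at 37C. Caspase 3/7 activation was read by Caspase-Glo luminescence. Percent activity was scaled from DMSO (0%) to 9.2 uM bortezomib final (100%).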

[7] = qHTS Assay for Identification of Small Molecule Agonists for NFkB Signaling Pathway. (AID 624478); further: 0% is about no effect
Summary of the method: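 NFkB-bla ME-180 cells carry a beta-lactamase reporter. They received compound plus TNF alpha at 10 pM final (its EC50) for 5 h at 37 C. Reporter activity was read as 460/530 nm emission ratio after 2 h LiveBLAzer substrate loading.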

Row | Compound | Potency [1] | Potency [2] | viability (% of control) [3] [%] | viability, percent of control [4] [%] | Potency [5] | Potency [6] | outcome [7]
1 | CNC(=O)c1cc(Oc2ccc(NC(=O)Nc3cc(C(C)(C)C)nn3-c3ccc4ncccc4c3)c(F)c2)ccn1 | 2640 nM (active) | 42.1 nM (active) | 2.72 | 58.7 | inactive | – | –
2 | COc1ccc(OC)c(-c2nnc3ccc(-c4ccc(OC)c(O[C@@H]5CCOC5)c4)nn23)c1 | inactive | – | 15.1 | 42.3 | 20900 nM (active) | – | –
3 | O=C(Nc1cc(C(F)(F)F)cc(C(F)(F)F)c1)c1cc(Cl)ccc1O | 235 nM (active) | – | 1.86 | 12.7 | 296 nM (active) | – | –
4 | C=CC(=O)Nc1cccc(Oc2nc(Nc3ccc(N4CCN(C)CC4)cc3OC)ncc2Cl)c1 | – | inactive | 0.697 | 2.13 | – | 7430 nM (active) | –
5 | Fc1cc(-c2cccc3ncc(-c4cnn(C5CCNCC5)c4)nc23)cc(F)c1CN1CCOCC1 | – | – | 1.53 | 2.06 | – | – | inactive
6 | Cc1cc(Nc2cc(N3CCN(C)CC3)nc(Sc3ccc(NC(=O)C4CC4)cc3)n2)n[nH]1 | – | – | 19.5 | 27.1 | – | inactive | inactive
7 | Cc1cnc(Nc2ccc(F)cc2Cl)nc1-c1c[nH]c(C(=O)N[C@H](CO)c2cccc(Cl)c2)c1 | – | – | -0.93 | 0.107 | – | – | inactive
8 | O=C(C=Cc1cccc(S(=O)(=O)Nc2ccccc2)c1)NO | – | – | 1.87 | 2.01 | 935 nM (active) | inactive | inactive
9 | CC(C)=CCCC(C)=CCCC(C)=CCSc1ccccc1C(=O)O | – | – | 100 | 85.3 | inactive | inactive | –
10 | Cc1cn2c(-c3cn[nH]c3)cnc2c(Nc2ccc(C(=O)N3CCNCC3)cc2F)n1 | – | – | 35.7 | 85.6 | – | – | inactive
11 | O=C(O)c1ccc2c(c1)nc(Nc1cccc(Cl)c1)c1ccncc12 | – | 298 nM (active) | 0.231 | 32.2 | – | inactive | –
12 | c1cc(-c2cnn3cc(-c4ccc(OCCN5CCCCC5)cc4)cnc23)ccn1 | – | – | 2.17 | 8.17 | – | – | inactive
13 | CC(=O)c1c(C)c2cnc(Nc3ccc(N4CCNCC4)cn3)nc2n(C2CCCC2)c1=O | – | 16800 nM (active) | 0.508 | 1.52 | 18700 nM (active) | 33200 nM (active) | inactive
14 | O=c1[nH]nc(Sc2ncc([N+](=O)[O-])s2)n1-c1ccc2c(c1)OCCO2 | – | 23700 nM (active) | 0.996 | -0.138 | inactive | inactive | inactive
15 | O=C(c1ccc(Nc2nccc(-c3cc4ccccc4s3)n2)cc1)N1CCC(N2CCCC2)CC1 | – | 266 nM (active) | 0.477 | 0.745 | inactive | – | –
16 | Cn1cc(-c2[nH]c3cc(NC(=O)[C@H](N)C4CCCCC4)cc4c3c2C=NNC4=O)cn1 | – | inactive | 2.55 | 21.5 | 166 nM (active) | – | –
17 | C1=CCOCc2cc(ccc2OCCN2CCCC2)Nc2nccc(n2)-c2cccc(c2)OCC1 | – | – | 61.1 | – | – | – | –
